Source: PubChem BioAssay (NCI)
About 83,000 compounds went through this panel and 20% of them were active in at least one assay; those are over-represented in the sample as a whole.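 In brief: 96-well plates, 48 h treatment, single concentration, percent growth endpoint.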 Values without a mark were called inactive. Calls of active or inactive are those of the source. How the source made its calls: active means growth percent below 10; inactive means the rest.

How the values were obtained:
Assay in all cases: NCI-60 one-dose screen, 48 h (100 = growth as untreated, 0 = no growth, -100 = all killed)
Details in all cases: 10 µM unless noted
HT29 colon = system: HT29 colon
SNB-19 CNS = system: SNB-19 CNS
U251 CNS = system: U251 CNS
PC-3 prostate = system: PC-3 prostate
SK-MEL-5 melanoma = system: SK-MEL-5 melanoma
UACC-62 melanoma = system: UACC-62 melanoma
LOX IMVI melanoma = system: LOX IMVI melanoma
SK-MEL-28 melanoma = system: SK-MEL-28 melanoma
SK-MEL-2 melanoma = system: SK-MEL-2 melanoma
EKVX NSCLC = system: EKVX NSCLC
SN12C renal = system: SN12C renal
TK-10 renal = system: TK-10 renal
ACHN renal = system: ACHN renal
CAKI-1 renal = system: CAKI-1 renal
A498 renal = system: A498 renal
CCRF-CEM leukemia = system: CCRF-CEM leukemia
MOLT-4 leukemia = system: MOLT-4 leukemia
UO-31 renal = system: UO-31 renal
SNB-75 CNS = system: SNB-75 CNS

Structure (SMILES) | growth (HT29 colon) | growth (SNB-19 CNS) | growth (U251 CNS) | growth (PC-3 prostate) | growth (SK-MEL-5 melanoma) | growth (UACC-62 melanoma) | growth (LOX IMVI melanoma) | growth (SK-MEL-28 melanoma) | growth (SK-MEL-2 melanoma) | growth (EKVX NSCLC) | growth (SN12C renal) | growth (TK-10 renal) | growth (ACHN renal) | growth (CAKI-1 renal) | growth (A498 renal) | growth (CCRF-CEM leukemia) | growth (MOLT-4 leukemia) | growth (UO-31 renal) | growth (SNB-75 CNS)
Cc1ccc(Nc2oc(-c3ccccc3)nc2[P+](c2ccccc2)(c2ccccc2)c2ccccc2)cc1 | -28.1% (active) | 0.303% (active) | -58% (active) | -21.1% (active) | -99.7% (active) | -35.4% (active) | -100% (active) | 1.52% (active) | -69.1% (active) | -31.3% (active) | 7.56% (active) | -32.2% (active) | 2.5% (active) | -29.8% (active) | -52.2% (active) | 6.27% (active) | -2.23% (active) |  | 
CO[C@]12C=C/C(=C(/C(=O)OCc3cccnc3)C(=O)CCCCCCCC[C@]3(OC)C=C/C(=C(/C(=O)OCc4cccnc4)C(=O)CCCCCCCC1)O3)O2 | -32.3% (active) | -90.5% (active) | -64.2% (active) | -51.6% (active) | -92.9% (active) | -82.5% (active) | -82.3% (active) | -86.3% (active) | -44.8% (active) | -53.8% (active) | -46.1% (active) |  | -73.6% (active) | -29.7% (active) | -88.4% (active) | -23.2% (active) | -13.1% (active) | -40.7% (active) | 
O=C(CNc1ncco1)Nc1ccc(S(=O)(=O)c2ccc(NC(=O)CNc3ncco3)cc2)cc1 | -93.2% (active) | 19.7% | -92.1% (active) | 40.1% | -60.4% (active) | -19.9% (active) | -81.8% (active) | 58.1% | -6.97% (active) | 50.4% | 8.32% (active) | 54.4% | 30.5% | -51.6% (active) | 100% |  | 5.92% (active) | 41.1% | 42.1%
COc1cc(C)cc(-c2c(-c3cc(N4CC(O)C4)nc(-c4cccnc4)n3)cnn2C)c1 | 88.3% | 91.4% | 91.3% | 82.5% | 69.8% | 73.1% | 52.9% | 92.5% | 113% | 91.7% | 77.8% | 99.5% | 66.5% | 94.5% | 72.8% | 78.9% | 94.6% | 76.7% | 82.5%
N=C(N)c1ccc(-c2ccc(-c3ccc(Cl)cc3Cl)s2)nc1 | 4.27% (active) | 56.3% | -10.6% (active) | 73.2% | 97.7% | 103% | -67.9% (active) | 116% | 109% | 93.6% | 81% | 122% | 74.2% | 39.1% | 104% | 39.1% | 13.5% | 91.3% | 92.4%
CC1=C([Se]CC(OC(=O)[C@@H](CO)NC(=O)OC(C)(C)C)C(=O)NCCCCCC(=O)OCc2ccccc2)C(=O)c2ccccc2C1=O (stereo not given in full) | -67.5% (active) | -87% (active) | -85.8% (active) | -72.6% (active) | -89.9% (active) | -76% (active) | -76.6% (active) | -89.1% (active) | -79.9% (active) | -75.5% (active) | -72.9% (active) | -95.8% (active) | -83.3% (active) | -86.5% (active) |  | -8.88% (active) | -21.6% (active) |  | -99.6% (active)
O=C(Nc1cccc(Cl)c1)Oc1c(Cl)c(Cl)c(Cl)c(Cl)c1Cl | 96.3% | 99.1% | 102% | 86.9% | 90.6% | 90% | 95.9% | 109% | 100% | 78.9% |  | 125% | 95.6% | 88.2% | 78.8% | 94.4% | 96% | 72.1% | 76.2%
O=C1C=CC2(O)OC(c3ccccc3)CC(=O)C2=C1O (stereo not given) | 108% | 87.8% | 74.9% |  | 89.8% | 80.7% | 77% | 95.7% | 102% | 89.1% |  | 126% | 97.8% | 86.5% |  | 46.1% | 77.8% | 62.7% | 92%
Nc1cc(-c2ccc(Cl)cc2)nn1-c1nc(-c2ccc(Br)cc2)cs1 | 92% | 91.4% | 95.2% | 91.5% | 100% | 91.1% | 102% | 95.3% | 96.9% | 93.6% | 97.7% | 96.4% | 101% | 97.8% | 91.7% | 104% | 103% | 93.4% | 89.4%
